This note sets out measurements from article PMC7862700, “An all-to-all approach to the identification of sequence-specific readers for epigenetic DNA modifications on cytosine”.

Common to all, as to assay: DAPPL (digital affinity profiling via proximity ligation, sequencing); 10 mM Tris-HCl pH 7.5, 50 mM NaCl, 1 mM DTT, 4% glycerol, room temperature, 30 min; GST-TFs on glutathione beads, 16-mer random dsDNA library, 0.1% formaldehyde crosslink after washing; high values mean tight binding
Assay [1] deals with T1, FLI1 (Homo sapiens, UniProt Q01543 1-452).
T1 sequence: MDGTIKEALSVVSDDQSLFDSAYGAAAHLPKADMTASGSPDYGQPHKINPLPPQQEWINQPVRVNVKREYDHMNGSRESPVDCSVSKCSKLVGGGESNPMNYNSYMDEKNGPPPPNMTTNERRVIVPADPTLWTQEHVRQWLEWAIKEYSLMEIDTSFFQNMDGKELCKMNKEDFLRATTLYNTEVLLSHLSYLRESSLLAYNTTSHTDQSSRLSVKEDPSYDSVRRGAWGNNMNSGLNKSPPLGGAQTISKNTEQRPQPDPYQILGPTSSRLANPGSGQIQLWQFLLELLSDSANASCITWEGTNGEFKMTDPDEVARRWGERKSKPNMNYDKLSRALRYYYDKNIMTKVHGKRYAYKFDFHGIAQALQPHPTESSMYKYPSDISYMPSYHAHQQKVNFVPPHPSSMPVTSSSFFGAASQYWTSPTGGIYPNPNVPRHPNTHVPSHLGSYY
The following applies: protein: recombinant; tags: N-terminal GST; dsDNA, one strand shown. The procedure, abridged:
(§1)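 Sequencing on an Illumina NextSeq500 followed washing, crosslinking with 0.1% formaldehyde, proximity ligation (BsaI/T4 ligase, 1 h, 37 °C) and PCR amplification of pools that had been incubated for 30 min at room temperature with 200 nmole of a random double-stranded 16-mer DNA library in Tris/NaCl/DTT/glycerol buffer. Each pool held DNA-barcoded human transcription factors, expressed in yeast as GST fusions and captured on glutathione beads, plus a tag-only sample. Binding signal is a hexamer's read frequency for a factor divided by its frequency in the tag-only sample.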

Assay [2] addresses T2, ELK1 (Homo sapiens, UniProt P19419 1-428).
T2 sequence: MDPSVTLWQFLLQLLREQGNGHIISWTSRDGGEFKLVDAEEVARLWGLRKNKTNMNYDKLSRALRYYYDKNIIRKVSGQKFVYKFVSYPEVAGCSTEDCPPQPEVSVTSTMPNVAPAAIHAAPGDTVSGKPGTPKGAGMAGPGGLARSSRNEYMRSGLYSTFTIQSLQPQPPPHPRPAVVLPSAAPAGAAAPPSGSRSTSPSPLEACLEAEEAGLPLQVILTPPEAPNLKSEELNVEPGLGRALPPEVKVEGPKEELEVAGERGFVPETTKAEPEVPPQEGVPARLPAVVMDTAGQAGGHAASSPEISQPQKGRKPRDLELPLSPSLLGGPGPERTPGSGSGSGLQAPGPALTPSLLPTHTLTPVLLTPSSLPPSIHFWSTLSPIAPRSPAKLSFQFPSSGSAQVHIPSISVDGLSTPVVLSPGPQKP
The settings on record: protein: recombinant; tags: N-terminal GST; dsDNA, one strand shown. The procedure, abridged:
as §1

Assay [3] has as its target T3, GABPA (Homo sapiens, UniProt Q06546 1-454).
T3 sequence: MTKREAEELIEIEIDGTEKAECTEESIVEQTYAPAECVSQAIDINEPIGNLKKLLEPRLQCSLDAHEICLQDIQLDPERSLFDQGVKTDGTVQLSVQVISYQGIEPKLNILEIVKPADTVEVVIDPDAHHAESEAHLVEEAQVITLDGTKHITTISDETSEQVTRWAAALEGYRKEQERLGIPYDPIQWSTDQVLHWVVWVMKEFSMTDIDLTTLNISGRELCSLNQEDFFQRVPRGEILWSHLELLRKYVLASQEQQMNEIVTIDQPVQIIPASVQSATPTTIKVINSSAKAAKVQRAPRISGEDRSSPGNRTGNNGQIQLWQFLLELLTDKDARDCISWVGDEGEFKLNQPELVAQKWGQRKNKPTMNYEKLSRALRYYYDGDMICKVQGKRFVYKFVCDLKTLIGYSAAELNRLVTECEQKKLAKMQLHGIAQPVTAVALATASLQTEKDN
The following applies: protein: recombinant; tags: N-terminal GST; dsDNA, one strand shown. In short, it runs like this:
as §1

The target in assay [4] is T4, ERG (Homo sapiens, UniProt P11308 1-479).
T4 sequence: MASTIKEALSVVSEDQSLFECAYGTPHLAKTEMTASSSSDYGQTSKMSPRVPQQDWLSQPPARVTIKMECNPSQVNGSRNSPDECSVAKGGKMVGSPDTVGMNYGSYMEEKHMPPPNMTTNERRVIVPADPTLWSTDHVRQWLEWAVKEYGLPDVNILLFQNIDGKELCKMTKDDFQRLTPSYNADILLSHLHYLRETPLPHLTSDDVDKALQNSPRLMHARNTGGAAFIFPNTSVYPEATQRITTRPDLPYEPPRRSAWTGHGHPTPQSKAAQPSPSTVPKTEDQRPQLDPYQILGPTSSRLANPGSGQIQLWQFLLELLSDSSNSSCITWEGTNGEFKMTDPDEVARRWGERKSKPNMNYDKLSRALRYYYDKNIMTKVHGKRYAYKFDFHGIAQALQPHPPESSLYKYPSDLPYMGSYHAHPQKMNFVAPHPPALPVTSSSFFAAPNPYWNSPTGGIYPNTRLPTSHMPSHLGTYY
The settings on record: protein: recombinant; tags: N-terminal GST; dsDNA, one strand shown. In short, it runs like this: as §1

Assay [5] addresses ELF1 (Homo sapiens, UniProt P32519 1-619). The following applies: protein: recombinant; tags: N-terminal GST; dsDNA, one strand shown. The procedure, abridged:
as §1

Assay [6] deals with T5, EHF (Homo sapiens, UniProt Q9NZC4 1-300).
T5 sequence: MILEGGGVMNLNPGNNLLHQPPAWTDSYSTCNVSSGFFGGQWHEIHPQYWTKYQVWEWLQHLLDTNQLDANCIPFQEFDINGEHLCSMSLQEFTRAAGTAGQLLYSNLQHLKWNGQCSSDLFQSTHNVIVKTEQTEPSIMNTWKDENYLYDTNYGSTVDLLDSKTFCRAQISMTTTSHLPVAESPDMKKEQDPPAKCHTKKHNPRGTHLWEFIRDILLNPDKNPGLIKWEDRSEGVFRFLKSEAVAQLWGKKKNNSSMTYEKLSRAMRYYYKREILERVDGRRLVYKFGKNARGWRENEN
The settings on record: protein: recombinant; tags: N-terminal GST; dsDNA, one strand shown. The procedure, abridged: as §1

The target of assay [7] is SPI1 (Homo sapiens, UniProt P17947 1-270). The settings on record: protein: recombinant; tags: N-terminal GST; dsDNA, one strand shown. The procedure, abridged:
as §1

Assay [8] concerns the target SPIB (Homo sapiens, UniProt Q01892 1-262). The following applies: protein: recombinant; tags: N-terminal GST; dsDNA, one strand shown. In short, it runs like this: as §1
For assay [9], the target named is T6, ELK3 (Homo sapiens, UniProt P41970 1-407).
T6 sequence: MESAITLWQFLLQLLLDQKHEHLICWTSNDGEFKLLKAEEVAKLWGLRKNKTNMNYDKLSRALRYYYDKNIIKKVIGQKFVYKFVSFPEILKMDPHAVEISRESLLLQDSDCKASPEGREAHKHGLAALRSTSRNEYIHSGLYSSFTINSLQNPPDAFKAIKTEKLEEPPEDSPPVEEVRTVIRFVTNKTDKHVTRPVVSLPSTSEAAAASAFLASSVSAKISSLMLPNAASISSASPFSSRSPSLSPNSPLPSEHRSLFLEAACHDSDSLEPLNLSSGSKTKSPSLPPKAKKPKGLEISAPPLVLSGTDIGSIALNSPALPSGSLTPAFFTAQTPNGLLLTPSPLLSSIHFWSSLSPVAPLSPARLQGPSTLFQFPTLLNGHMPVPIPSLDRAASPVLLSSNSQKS
The following applies: protein: recombinant; tags: N-terminal GST; dsDNA, one strand shown. In short, it runs like this: as §1

Assay [10] concerns the target T7, FEV (Homo sapiens, UniProt Q99581 1-238).
T7 sequence: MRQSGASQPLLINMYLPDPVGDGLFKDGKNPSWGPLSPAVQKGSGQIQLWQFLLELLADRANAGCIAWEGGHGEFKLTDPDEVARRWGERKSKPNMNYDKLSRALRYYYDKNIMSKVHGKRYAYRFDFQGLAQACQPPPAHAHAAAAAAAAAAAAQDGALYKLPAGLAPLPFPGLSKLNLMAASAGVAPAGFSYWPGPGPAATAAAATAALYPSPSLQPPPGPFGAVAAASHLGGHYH
The following applies: protein: recombinant; tags: N-terminal GST; dsDNA, one strand shown. In short, it runs like this:
as §1

Assay [11] has as its target ETV5 (Homo sapiens, UniProt P41161 1-510). The settings on record: protein: recombinant; tags: N-terminal GST; dsDNA, one strand shown. The procedure, abridged: as §1
The target of assay [12] is HSF1 (Homo sapiens, UniProt Q00613 1-529). The following applies: protein: recombinant; tags: N-terminal GST; chain copies: 3; dsDNA, one strand shown. In short, it runs like this:
as §1

Assay [13] has as its target T8, SPIC (Homo sapiens, UniProt Q8N5J4 1-248).
T8 sequence: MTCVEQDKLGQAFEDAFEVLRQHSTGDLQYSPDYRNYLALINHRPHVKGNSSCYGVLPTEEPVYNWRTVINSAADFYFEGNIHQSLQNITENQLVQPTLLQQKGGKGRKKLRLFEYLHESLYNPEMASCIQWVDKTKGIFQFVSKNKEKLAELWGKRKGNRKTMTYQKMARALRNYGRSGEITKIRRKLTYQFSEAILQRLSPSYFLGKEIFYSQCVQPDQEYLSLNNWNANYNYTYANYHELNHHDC
The settings on record: protein: recombinant; tags: N-terminal GST; dsDNA, one strand shown. The procedure, abridged:
as §1

In assay [14] the target is ELF4 (Homo sapiens, UniProt Q99607 1-663). The settings on record: protein: recombinant; tags: N-terminal GST; dsDNA, one strand shown. The procedure, abridged:
as §1

Assay [15] concerns the target T9, ELK4 (Homo sapiens, UniProt P28324-2 1-405).
T9 sequence: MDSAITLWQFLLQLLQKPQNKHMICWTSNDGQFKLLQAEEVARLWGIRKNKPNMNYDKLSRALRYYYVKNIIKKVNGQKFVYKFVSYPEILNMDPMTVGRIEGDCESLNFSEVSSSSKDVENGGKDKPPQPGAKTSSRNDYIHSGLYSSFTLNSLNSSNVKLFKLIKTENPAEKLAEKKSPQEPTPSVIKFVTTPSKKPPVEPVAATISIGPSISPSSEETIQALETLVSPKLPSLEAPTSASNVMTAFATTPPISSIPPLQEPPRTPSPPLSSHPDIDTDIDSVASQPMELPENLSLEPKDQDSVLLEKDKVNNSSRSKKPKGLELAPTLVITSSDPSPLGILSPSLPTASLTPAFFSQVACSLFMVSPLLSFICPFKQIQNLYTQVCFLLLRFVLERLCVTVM
The settings on record: protein: recombinant; tags: N-terminal GST; dsDNA, one strand shown. The procedure, abridged: as §1

Assay [16] has as its target T10, ETV2 (Homo sapiens, UniProt O00321 1-342).
T10 sequence: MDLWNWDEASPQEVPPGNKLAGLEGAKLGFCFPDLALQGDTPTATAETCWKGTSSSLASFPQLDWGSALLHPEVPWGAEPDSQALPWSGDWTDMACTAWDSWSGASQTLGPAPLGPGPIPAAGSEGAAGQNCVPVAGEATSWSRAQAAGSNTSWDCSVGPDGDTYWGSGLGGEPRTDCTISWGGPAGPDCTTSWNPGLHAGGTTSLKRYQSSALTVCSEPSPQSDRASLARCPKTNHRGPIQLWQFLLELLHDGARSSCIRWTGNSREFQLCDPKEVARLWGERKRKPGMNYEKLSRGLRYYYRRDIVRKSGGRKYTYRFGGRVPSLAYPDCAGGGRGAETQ
The following applies: protein: recombinant; tags: N-terminal GST; dsDNA, one strand shown. In short, it runs like this:
as §1

Assay [17] concerns the target CRX (Homo sapiens, UniProt O43186 1-299). The settings on record: protein: recombinant; tags: N-terminal GST; dsDNA, one strand shown. In short, it runs like this: as §1
In assay [18] the target is ETV1 (Homo sapiens, UniProt P50549 1-477). The following applies: protein: recombinant; tags: N-terminal GST; dsDNA, one strand shown. The procedure, abridged:
as §1

Chain of ETV5 (P41161 whole entry): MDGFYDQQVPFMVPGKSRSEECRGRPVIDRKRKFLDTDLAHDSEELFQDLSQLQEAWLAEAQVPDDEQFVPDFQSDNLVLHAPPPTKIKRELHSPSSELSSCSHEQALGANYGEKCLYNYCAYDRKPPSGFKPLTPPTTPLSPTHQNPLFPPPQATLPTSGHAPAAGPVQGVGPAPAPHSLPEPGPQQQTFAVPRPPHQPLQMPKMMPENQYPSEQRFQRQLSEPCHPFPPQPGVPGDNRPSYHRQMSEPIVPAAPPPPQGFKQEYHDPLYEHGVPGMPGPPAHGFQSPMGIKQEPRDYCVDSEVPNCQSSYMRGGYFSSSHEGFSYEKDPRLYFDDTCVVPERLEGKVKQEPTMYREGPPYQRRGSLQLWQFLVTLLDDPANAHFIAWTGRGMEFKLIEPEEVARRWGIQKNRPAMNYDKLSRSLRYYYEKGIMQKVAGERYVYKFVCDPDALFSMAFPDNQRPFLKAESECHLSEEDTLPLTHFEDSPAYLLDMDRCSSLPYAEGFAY
Chain of ELF4 (Q99607 whole entry): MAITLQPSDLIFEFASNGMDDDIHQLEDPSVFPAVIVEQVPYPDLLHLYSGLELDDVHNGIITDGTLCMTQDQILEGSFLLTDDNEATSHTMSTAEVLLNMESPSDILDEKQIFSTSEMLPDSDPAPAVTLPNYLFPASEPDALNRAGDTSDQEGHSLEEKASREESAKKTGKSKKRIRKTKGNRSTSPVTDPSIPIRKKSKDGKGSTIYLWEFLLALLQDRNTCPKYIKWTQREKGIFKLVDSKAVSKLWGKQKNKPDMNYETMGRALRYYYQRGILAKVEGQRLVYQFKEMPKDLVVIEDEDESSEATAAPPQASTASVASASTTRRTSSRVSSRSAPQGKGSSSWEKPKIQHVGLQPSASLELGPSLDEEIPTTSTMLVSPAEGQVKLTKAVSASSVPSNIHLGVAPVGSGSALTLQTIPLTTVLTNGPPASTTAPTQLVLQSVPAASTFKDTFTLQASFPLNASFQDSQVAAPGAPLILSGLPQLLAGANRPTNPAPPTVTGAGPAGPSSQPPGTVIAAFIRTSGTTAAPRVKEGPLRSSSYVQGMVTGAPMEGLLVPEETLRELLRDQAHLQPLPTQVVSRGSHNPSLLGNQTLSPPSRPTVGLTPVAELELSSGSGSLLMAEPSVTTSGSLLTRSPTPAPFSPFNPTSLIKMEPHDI
Chain of SPIB (Q01892 whole entry): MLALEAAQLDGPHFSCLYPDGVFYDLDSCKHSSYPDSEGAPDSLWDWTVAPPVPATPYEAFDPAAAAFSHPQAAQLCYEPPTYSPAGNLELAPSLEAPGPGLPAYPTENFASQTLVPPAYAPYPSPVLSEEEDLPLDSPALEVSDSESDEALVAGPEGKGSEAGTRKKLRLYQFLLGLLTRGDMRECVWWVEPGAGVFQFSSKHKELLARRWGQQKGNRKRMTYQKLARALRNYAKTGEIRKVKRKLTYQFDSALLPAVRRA
Chain of ETV1 (P50549 whole entry): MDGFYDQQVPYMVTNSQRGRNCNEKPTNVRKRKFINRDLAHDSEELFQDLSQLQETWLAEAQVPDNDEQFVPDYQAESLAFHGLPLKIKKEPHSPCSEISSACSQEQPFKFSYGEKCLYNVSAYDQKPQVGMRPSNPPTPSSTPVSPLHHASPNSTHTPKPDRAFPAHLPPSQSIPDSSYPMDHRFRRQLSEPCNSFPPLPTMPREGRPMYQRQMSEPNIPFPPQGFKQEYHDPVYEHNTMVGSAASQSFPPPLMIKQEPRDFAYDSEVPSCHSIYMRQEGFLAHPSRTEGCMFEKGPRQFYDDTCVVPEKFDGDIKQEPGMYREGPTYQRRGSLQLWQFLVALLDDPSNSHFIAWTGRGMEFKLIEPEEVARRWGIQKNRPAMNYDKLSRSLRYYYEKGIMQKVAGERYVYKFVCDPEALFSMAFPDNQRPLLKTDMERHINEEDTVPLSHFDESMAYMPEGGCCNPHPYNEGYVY
Chain of HSF1 (Q00613 whole entry): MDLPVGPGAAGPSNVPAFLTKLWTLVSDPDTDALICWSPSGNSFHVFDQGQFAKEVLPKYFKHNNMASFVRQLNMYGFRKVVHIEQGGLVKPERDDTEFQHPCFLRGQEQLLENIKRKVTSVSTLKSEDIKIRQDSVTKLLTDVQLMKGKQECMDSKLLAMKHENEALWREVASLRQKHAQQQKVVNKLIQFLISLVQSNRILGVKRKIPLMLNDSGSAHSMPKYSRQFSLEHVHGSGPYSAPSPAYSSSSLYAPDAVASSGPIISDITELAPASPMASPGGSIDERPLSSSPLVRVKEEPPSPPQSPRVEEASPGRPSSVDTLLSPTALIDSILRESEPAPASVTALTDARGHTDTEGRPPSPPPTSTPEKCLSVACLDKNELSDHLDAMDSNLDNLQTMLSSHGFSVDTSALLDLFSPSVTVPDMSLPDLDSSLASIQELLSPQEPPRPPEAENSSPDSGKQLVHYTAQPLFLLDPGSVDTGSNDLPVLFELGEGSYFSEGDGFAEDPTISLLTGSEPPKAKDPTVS
Chain of CRX (O43186 whole entry): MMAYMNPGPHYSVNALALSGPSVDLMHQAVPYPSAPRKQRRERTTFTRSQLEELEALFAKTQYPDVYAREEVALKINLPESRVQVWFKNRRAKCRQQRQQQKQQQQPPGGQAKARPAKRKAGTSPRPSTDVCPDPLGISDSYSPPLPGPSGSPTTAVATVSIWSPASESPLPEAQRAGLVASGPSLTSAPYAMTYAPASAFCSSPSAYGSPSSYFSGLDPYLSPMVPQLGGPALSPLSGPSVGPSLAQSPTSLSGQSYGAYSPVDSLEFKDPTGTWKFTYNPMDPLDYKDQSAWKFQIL
Chain of ELF1 (P32519 whole entry): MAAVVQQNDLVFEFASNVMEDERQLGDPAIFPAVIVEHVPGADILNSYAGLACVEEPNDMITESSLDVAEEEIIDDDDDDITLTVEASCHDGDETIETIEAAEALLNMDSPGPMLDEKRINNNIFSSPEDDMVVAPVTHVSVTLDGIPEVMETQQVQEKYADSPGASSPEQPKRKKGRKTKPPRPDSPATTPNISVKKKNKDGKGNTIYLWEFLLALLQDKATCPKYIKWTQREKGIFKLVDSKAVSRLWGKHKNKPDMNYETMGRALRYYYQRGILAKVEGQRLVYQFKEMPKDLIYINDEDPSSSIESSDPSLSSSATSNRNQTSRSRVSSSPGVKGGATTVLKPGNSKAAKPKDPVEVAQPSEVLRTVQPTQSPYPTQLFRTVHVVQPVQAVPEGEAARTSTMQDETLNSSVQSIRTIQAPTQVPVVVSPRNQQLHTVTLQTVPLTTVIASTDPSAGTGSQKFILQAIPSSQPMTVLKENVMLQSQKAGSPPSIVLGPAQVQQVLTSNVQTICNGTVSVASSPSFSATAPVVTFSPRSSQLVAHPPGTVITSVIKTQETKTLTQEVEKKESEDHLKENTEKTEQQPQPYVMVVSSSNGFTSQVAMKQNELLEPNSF

As to GGCTAG, the binding signal was 1.07 fold enrichment (6-mer frequency, TF over GST control) in [1]; 1.11 fold enrichment (6-mer frequency, TF over GST control) in assay [2]; 1.1 fold enrichment (6-mer frequency, TF over GST control) in assay [3]; 1.1 fold enrichment (6-mer frequency, TF over GST control) in assay [4]; 1.09 fold enrichment (6-mer frequency, TF over GST control) in assay [5]; 1.05 fold enrichment (6-mer frequency, TF over GST control) in assay [6]. Also, the binding signal in assay [7] was 1.08 fold enrichment (6-mer frequency, TF over GST control); in assay [8], 1.18 fold enrichment (6-mer frequency, TF over GST control); in assay [9], 1 fold enrichment (6-mer frequency, TF over GST control); in [10], 1.08 fold enrichment (6-mer frequency, TF over GST control); in [11], 1.06 fold enrichment (6-mer frequency, TF over GST control); in assay [12], 1.18 fold enrichment (6-mer frequency, TF over GST control). For the same sequence, the binding signal in assay [13] is 1.2 fold enrichment (6-mer frequency, TF over GST control); in assay [14] it was 1.1 fold enrichment (6-mer frequency, TF over GST control); in assay [15], 1.22 fold enrichment (6-mer frequency, TF over GST control); in assay [16] it was 1.15 fold enrichment (6-mer frequency, TF over GST control); in [17], 1.05 fold enrichment (6-mer frequency, TF over GST control); in assay [18], 1.03 fold enrichment (6-mer frequency, TF over GST control).
